# According to ChEMBL document CHEMBL1961873, “Compounds: GSK PKIS; Assays: Nanosyn kinase panel” (2012):
# Tests used:
# [1] = target: Tyrosine-protein kinase receptor UFO (Homo sapiens) (UniProt P30530); settings: at 1 µM
# [2] = target: Tyrosine-protein kinase Blk (Homo sapiens) (UniProt P51451); settings: at 0.1 µM
# [3] = target: Tyrosine-protein kinase Blk (Homo sapiens) (UniProt P51451); settings: at 1 µM
# [4] = target: T1, Cytoplasmic tyrosine-protein kinase BMX (Homo sapiens) (UniProt P51813); settings: at 0.1 µM
# T1 sequence (whole entry): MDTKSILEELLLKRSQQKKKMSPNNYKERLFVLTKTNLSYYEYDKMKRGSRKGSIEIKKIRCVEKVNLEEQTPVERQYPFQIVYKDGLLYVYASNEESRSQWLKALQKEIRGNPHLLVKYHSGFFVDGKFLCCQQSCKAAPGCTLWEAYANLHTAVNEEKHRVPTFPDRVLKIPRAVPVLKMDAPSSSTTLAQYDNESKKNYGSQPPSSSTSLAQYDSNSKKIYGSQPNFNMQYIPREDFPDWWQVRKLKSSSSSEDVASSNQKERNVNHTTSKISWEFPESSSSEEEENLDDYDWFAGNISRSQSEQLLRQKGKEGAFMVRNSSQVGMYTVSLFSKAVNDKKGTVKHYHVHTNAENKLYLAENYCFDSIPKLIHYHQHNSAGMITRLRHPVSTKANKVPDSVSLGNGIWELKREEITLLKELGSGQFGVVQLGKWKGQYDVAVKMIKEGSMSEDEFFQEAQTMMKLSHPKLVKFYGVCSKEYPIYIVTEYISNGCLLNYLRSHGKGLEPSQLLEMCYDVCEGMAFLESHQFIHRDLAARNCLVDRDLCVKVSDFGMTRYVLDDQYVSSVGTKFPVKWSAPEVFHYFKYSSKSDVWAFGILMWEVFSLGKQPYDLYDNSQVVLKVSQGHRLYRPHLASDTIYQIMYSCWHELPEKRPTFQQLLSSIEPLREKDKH
# [5] = target: T1, Cytoplasmic tyrosine-protein kinase BMX (Homo sapiens); settings: at 1 µM
# [6] = target: Protein-tyrosine kinase 6 (Homo sapiens) (UniProt Q13882); settings: at 0.1 µM
# Sequence of Protein-tyrosine kinase 6 (Homo sapiens) (Q13882 whole entry, looked up): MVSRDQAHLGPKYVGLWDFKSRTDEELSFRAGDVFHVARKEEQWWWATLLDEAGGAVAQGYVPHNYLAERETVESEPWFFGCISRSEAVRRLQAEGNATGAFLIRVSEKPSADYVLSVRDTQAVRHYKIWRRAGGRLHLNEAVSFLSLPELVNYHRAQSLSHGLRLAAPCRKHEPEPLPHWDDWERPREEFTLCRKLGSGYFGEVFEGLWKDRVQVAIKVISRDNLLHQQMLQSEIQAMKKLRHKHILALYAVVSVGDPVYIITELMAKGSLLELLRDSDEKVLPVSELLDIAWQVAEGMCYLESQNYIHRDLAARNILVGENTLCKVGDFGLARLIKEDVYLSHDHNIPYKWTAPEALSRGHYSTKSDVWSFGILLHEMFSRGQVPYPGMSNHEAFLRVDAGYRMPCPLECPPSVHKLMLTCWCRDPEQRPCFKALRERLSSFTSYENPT
# [7] = target: Protein-tyrosine kinase 6 (Homo sapiens) (UniProt Q13882); settings: at 1 µM
# [8] = target: Tyrosine-protein kinase BTK (Homo sapiens) (UniProt Q06187); settings: at 0.1 µM
# Sequence of Tyrosine-protein kinase BTK (Homo sapiens) (Q06187 whole entry): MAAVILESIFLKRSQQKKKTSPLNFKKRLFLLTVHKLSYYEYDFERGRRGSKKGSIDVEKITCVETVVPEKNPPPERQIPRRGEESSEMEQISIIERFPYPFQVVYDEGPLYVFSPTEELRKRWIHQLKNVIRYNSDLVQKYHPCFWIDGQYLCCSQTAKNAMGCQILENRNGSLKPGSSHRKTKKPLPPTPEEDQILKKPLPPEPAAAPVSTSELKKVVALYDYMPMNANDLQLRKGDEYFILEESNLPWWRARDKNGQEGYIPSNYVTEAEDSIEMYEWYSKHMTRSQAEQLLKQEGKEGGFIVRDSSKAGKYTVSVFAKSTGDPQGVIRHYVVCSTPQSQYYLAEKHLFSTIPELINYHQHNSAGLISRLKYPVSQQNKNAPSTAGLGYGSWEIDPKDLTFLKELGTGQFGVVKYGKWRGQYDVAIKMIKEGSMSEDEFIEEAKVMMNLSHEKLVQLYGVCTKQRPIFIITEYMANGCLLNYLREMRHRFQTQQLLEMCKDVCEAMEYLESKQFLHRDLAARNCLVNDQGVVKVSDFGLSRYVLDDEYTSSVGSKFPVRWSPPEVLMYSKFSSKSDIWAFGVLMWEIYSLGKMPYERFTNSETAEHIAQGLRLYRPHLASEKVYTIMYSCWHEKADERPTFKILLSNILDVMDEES
# [9] = target: Tyrosine-protein kinase BTK (Homo sapiens) (UniProt Q06187); settings: at 1 µM
# [10] = target: Tyrosine-protein kinase CSK (Homo sapiens) (UniProt P41240); settings: at 0.1 µM
# Sequence of Tyrosine-protein kinase CSK (Homo sapiens) (P41240 2-450 limits assumed): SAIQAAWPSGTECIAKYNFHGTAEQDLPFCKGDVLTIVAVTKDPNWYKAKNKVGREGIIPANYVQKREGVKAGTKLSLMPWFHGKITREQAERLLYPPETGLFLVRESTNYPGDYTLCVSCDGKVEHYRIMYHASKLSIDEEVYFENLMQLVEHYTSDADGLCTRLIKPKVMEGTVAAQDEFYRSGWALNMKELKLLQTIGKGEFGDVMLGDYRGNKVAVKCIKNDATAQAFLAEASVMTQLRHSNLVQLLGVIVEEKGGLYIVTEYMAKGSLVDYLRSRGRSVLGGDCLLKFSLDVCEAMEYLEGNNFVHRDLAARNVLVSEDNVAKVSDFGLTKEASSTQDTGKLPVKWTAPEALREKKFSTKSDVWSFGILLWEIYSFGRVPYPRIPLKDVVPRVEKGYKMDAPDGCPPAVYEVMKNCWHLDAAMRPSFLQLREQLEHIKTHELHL
# [11] = target: Tyrosine-protein kinase CSK (Homo sapiens) (UniProt P41240); settings: at 1 µM
# [12] = target: T2, Discoidin domain-containing receptor 2 (Homo sapiens) (UniProt Q16832); settings: at 0.1 µM
# T2 sequence (whole entry): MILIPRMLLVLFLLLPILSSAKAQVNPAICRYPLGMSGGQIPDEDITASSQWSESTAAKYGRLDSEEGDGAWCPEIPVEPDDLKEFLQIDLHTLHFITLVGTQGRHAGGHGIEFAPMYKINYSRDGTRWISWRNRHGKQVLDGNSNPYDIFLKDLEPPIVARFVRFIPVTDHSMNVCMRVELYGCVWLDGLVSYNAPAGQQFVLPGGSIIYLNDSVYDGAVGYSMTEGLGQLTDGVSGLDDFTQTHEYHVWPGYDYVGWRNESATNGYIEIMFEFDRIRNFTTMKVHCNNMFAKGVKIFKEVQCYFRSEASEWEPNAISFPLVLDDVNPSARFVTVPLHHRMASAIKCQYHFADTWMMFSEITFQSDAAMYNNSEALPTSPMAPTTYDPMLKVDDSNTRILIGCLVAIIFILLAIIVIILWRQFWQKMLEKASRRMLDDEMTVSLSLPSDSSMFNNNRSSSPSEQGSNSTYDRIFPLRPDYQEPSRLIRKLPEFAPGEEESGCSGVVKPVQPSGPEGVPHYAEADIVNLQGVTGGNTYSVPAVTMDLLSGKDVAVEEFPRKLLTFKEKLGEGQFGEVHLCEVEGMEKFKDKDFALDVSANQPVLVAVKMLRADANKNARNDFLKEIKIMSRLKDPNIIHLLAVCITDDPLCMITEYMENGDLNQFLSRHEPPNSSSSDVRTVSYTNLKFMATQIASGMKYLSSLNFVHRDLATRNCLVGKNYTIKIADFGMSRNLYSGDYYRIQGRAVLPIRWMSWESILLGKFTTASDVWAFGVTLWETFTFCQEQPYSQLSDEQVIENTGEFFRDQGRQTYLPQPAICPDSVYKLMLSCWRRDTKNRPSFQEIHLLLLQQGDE
# [13] = target: T2, Discoidin domain-containing receptor 2 (Homo sapiens); settings: at 1 µM
# [14] = target: Epidermal growth factor receptor (Homo sapiens) (UniProt P00533); settings: at 0.1 µM
# Sequence of Epidermal growth factor receptor (Homo sapiens) (P00533 whole entry): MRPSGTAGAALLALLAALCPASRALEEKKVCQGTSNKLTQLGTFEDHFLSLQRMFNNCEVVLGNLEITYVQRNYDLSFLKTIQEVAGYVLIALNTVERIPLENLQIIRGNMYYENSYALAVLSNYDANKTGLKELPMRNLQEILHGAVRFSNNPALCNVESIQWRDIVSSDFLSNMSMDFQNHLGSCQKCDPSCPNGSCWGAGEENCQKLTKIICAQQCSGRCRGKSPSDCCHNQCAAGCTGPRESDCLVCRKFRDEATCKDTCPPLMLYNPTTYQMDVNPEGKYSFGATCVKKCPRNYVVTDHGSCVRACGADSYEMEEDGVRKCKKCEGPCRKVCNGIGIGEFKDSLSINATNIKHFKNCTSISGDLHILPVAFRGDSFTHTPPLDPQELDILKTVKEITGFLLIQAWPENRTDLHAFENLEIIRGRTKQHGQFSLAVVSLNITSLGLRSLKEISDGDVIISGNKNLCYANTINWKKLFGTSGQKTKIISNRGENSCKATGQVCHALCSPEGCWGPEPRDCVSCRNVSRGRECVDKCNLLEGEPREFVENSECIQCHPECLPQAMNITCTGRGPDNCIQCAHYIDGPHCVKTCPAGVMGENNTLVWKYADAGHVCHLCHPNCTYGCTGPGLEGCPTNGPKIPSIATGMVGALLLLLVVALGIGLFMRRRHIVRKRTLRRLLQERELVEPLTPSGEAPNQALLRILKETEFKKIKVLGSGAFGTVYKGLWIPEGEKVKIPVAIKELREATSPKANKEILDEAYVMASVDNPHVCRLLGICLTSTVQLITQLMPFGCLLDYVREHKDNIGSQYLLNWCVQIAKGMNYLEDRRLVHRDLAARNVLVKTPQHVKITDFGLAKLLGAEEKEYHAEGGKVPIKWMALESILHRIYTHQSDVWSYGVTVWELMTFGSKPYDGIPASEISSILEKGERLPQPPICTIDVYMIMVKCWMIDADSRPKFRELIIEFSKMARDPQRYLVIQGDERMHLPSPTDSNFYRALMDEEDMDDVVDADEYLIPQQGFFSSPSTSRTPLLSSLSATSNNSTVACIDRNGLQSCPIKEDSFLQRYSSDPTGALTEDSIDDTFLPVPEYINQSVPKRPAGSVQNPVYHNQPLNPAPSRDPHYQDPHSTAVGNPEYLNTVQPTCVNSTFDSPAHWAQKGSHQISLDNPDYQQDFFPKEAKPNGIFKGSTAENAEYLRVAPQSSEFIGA
# [15] = target: Epidermal growth factor receptor (Homo sapiens) (UniProt P00533); settings: at 1 µM
# [16] = tested on: Epidermal growth factor receptor (Homo sapiens), P00533 [L858R]; settings: at 0.1 µM
# [17] = tested on: Epidermal growth factor receptor (Homo sapiens), P00533 [L858R]; settings: at 1 µM
# [18] = tested on: Epidermal growth factor receptor (Homo sapiens), P00533 [L861Q]; settings: at 0.1 µM
# Sequence of Epidermal growth factor receptor (Homo sapiens), P00533 [L861Q] (P00533 whole entry L861Q): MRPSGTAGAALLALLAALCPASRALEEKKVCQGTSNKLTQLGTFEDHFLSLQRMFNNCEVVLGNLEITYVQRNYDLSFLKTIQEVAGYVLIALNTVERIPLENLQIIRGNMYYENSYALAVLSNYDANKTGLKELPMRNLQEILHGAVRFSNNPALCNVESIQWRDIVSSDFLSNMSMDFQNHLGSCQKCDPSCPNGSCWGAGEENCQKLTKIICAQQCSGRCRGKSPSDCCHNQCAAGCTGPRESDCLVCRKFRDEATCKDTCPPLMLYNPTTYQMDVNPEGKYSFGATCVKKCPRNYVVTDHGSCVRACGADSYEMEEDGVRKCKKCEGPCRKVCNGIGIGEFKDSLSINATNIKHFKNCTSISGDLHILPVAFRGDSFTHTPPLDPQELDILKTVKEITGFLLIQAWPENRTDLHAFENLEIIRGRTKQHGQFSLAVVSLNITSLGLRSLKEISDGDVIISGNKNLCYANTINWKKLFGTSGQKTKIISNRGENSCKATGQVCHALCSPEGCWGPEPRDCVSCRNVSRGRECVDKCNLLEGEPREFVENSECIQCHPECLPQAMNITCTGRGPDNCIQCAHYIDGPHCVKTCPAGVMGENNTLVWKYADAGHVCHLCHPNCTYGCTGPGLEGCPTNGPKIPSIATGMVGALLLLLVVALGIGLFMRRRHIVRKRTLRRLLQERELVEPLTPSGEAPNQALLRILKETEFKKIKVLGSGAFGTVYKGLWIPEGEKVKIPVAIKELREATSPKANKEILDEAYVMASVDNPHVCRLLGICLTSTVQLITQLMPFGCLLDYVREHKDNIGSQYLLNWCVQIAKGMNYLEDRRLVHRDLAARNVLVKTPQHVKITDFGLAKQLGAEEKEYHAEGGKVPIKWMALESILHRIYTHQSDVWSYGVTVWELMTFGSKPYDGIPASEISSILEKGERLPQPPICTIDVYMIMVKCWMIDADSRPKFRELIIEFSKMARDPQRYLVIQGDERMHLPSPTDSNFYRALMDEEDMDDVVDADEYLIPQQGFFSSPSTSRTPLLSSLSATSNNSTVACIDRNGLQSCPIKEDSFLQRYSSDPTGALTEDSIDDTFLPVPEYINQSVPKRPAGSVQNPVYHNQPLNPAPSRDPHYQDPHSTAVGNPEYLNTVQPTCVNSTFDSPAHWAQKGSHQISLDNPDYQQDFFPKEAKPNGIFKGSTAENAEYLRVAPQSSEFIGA
# [19] = tested on: Epidermal growth factor receptor (Homo sapiens), P00533 [L861Q]; settings: at 1 µM
# [20] = tested on: Epidermal growth factor receptor (Homo sapiens), P00533 [T790M]; settings: at 0.1 µM
# Sequence of Tyrosine-protein kinase Blk (Homo sapiens) (P51451 2-505 limits assumed): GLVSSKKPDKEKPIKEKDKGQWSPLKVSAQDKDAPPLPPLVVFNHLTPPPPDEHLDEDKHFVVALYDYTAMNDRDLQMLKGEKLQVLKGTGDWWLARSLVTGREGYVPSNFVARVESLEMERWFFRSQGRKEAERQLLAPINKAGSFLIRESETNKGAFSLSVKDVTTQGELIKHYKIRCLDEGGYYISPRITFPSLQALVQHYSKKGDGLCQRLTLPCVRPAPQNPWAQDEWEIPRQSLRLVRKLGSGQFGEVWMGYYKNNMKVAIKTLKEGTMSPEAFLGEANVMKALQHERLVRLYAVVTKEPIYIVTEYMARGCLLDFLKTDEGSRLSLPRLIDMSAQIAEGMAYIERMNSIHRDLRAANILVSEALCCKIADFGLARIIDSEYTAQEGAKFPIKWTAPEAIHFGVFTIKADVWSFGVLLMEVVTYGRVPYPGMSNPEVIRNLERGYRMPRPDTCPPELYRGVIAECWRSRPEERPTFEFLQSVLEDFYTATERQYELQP
Structure (SMILES),inhibition [1] [%],inhibition [2] [%],inhibition [3] [%],inhibition [4] [%],inhibition [5] [%],inhibition [6] [%],inhibition [7] [%],inhibition [8] [%],inhibition [9] [%],inhibition [10] [%],inhibition [11] [%],inhibition [12] [%],inhibition [13] [%],inhibition [14] [%],inhibition [15] [%],inhibition [16] [%],inhibition [17] [%],inhibition [18] [%],inhibition [19] [%],inhibition [20] [%]
Cc1ccc(-c2cc3c(NC(=O)C4CC4)ncnc3o2)cc1,-1.05,3.18,12.7,-1.26,7.57,4,8.16,0.73,1.92,2.33,2.78,0.26,1.45,3.75,8.67,3.53,2.75,2.3,4.69,1.98
NS(=O)(=O)c1ccc(N/N=C2\C(=O)Nc3ccc(C(=O)NCc4ccncc4)cc32)cc1,-5.22,2.64,13.4,-3.52,4.33,1.97,4.41,0.85,0.4,2.94,7.78,-0.45,3.57,-0.63,5.5,6.1,4.21,4.5,4.52,2.35
CNC(=O)c1cncc(/C=C/c2ccccc2C)c1,-5.59,2.89,6.2,0.93,16.1,4.25,14.5,0.03,1.29,4.87,9.89,0.33,5.42,1.22,3.62,4.66,11.7,3.44,5.67,1.07
COC(=O)Nc1nc2cc(Oc3ccc(NC(=O)Nc4ccccc4)cc3)ccc2[nH]1,-3.64,2.65,3.63,3.17,3.73,1.45,2.78,0.55,0.58,4.95,1.41,77.2,81.4,0.9,-0.33,0.78,4.35,1.19,1.08,-1.39
CS(=O)(=O)CCNCc1ccc(-c2ccc3ncnc(Nc4ccc(OCc5cccc(C(F)(F)F)c5)cc4)c3c2)o1,-5.12,2.51,6.32,3.21,6.44,2.67,3.19,-2.4,0.46,2.05,3.02,0.91,2.9,15.5,58.8,6.17,26.7,14.4,34.4,0.24
O=C(O[C@H]1CN[C@H](C#Cc2cc3ncnc(Nc4ccc5c(cnn5Cc5ccccc5)c4)c3s2)C1)N1CCOCC1,2.46,-0.69,6.27,-1.03,2.39,1.71,2.7,2.14,1.05,-1.39,4.15,0.56,0.22,72.3,83.3,14.2,56.2,25.9,44.2,0.87
CCS(=O)(=O)c1ccc(OC)c(Nc2ncc(-c3cccc(F)c3)o2)c1,-5.62,21.3,73.8,1.13,33,9.28,29.8,3.65,28.6,7.64,17.9,5.27,28.3,3.05,9.19,9.54,20.1,4.09,8.2,3.64
CS(=O)(=O)CCNCc1ccoc1-c1ccc2ncnc(Nc3ccc(OCc4ccccc4)cc3)c2c1,1.55,0.99,7.84,1.55,3.4,1.71,8.3,0.01,0.8,2.96,4.64,5.97,7.08,66.8,86.2,14.5,51.2,25.4,42.1,0.03
CC1=C(C(=O)Nc2ccc3[nH]nc(C)c3c2)C(c2ccc(C(F)(F)F)cc2)CC(=O)N1 (stereo not given),-6.56,3.36,17,-2.44,4.58,3.23,23.5,1.29,2.32,1.88,5.65,3.33,1.65,2.76,5.52,4.19,1.96,1.79,1.92,2.05
COc1cc2c(cc1Nc1nc(Nc3cccc(F)c3C(N)=O)c3cc[nH]c3n1)N(C(=O)CN1CCN(C(C)C)CC1)CC2,2.45,-0.36,-0.42,2.26,3.16,-1.33,3.54,-0.03,-1.36,-1.06,-3.02,-1.78,-0.55,2.48,17.1,-0.57,15.1,1.65,13.7,2.59
COc1cc(Nc2ncc(-c3ccccc3)o2)cc(OC)c1,-6.19,4.37,20.1,3.71,6.51,0.81,7.86,-1.03,0.87,3.66,4.79,4.48,7.93,3.35,5.26,0.1,1.99,3.52,5.17,1.76
CC(C)c1ccc(-c2cc(-c3c[nH]nc3-c3ccccn3)ccn2)cc1,2.69,1.02,0.42,-0.47,2.05,-0.52,0.14,-1.28,-1.36,1.02,-3.97,3.76,4.98,1.84,3.14,1.78,0.3,0.09,-0.98,-0.66
COc1ccc(Nc2ncc(-c3ccccc3)o2)cc1OC,3.31,1.21,24.1,-7.7,4.92,0.75,2.71,0.8,2.81,1.21,-1.08,-0.12,5.66,1.83,5.16,-1.38,2.96,-1.19,0.83,0.72
